Compound activity as filed in PubChem.
Dicer processing – human Dicer pre-microRNA cleavage inhibition; Q9UPY3; cat-ELCCA pre-miR-21 Dicer processing, chemiluminescence; hits give high values; z-score at 25 µM; 47,000 compounds, 6% hits; in the data active = z-score above about 3, passing the limit was not always enough;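 note: higher signal means more uncleaved substrate so more Dicer inhibition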
Target sequence (Q9UPY3 whole entry, looked up): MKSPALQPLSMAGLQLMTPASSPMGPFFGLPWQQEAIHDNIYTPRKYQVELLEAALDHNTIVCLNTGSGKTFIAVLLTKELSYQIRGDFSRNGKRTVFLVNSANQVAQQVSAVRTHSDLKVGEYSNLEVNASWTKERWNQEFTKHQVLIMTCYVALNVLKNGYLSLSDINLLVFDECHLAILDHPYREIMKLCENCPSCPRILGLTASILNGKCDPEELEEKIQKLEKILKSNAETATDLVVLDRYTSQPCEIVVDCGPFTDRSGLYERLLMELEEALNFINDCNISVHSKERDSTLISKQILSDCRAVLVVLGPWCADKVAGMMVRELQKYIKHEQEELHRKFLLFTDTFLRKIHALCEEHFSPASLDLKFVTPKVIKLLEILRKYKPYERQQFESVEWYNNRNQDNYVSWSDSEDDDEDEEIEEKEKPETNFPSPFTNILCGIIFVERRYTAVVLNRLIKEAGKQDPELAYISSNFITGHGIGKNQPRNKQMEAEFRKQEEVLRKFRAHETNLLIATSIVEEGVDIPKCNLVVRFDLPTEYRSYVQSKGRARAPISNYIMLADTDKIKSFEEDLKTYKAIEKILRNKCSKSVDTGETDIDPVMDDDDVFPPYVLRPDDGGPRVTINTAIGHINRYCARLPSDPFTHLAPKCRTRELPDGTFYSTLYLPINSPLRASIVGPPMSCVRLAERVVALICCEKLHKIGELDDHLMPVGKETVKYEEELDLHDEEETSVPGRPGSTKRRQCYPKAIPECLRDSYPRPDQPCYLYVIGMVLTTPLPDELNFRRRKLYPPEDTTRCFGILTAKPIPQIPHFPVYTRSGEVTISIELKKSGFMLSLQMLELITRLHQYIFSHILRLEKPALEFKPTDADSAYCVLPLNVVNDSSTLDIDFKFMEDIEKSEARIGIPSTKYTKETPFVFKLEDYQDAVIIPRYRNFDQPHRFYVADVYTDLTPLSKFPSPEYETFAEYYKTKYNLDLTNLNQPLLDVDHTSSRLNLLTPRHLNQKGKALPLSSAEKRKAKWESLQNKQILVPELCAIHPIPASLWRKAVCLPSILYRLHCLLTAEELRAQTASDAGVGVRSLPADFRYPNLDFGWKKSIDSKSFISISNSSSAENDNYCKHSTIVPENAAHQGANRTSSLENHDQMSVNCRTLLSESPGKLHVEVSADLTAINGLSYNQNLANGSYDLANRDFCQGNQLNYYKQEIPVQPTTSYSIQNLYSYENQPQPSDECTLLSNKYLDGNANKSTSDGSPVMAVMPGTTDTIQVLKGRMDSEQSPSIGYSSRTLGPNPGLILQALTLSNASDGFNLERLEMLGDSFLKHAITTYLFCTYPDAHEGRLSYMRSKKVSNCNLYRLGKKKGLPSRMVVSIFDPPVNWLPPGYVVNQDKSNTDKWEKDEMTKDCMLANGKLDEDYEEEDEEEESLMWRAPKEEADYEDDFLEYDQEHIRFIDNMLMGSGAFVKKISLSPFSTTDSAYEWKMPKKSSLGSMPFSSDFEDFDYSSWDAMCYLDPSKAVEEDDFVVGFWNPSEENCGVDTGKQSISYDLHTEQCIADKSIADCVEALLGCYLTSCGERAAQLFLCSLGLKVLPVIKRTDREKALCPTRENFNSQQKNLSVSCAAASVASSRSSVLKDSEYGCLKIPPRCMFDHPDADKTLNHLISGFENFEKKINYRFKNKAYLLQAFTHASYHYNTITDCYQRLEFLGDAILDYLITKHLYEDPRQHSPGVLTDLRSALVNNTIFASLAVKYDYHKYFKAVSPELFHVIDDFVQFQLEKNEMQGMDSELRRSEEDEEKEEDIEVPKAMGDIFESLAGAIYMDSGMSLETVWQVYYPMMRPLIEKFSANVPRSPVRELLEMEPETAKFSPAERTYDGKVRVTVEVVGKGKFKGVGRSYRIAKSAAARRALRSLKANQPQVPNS
Hits are given with their value; - = inactive; ! = repeats disagree. Only a selection was taken, and hits are over-represented in it overall.

SMILES | Dicer processing
CCc1ccc(CN2CCN(Cc3cc(Br)ccc3O)CC2)cc1 | -
O=c1oc2ccccc2c2c1C(c1cccc([N+](=O)[O-])c1)c1c(c3ccccc3oc1=O)O2 | -
O=c1oc2ccccc2c2c1C(c1ccc([N+](=O)[O-])cc1)c1c(c3ccccc3oc1=O)O2 | 3.7
O=C(c1ccco1)c1cn(Cc2c(F)cccc2Cl)c2ccccc12 | -
COc1ccc(Br)cc1/C=C(\C)[N+](=O)[O-] | -
CC1(C)CN=C(Nc2ccccc2F)S1 | -
Clc1cc(Cl)cc(NC2=NCCS2)c1 | 3.7!
CC12CC(C(=O)C(F)(F)F)=C(O)C=C1CCC1C2CCC2(C)C(O)CCC12 (stereo not drawn) | -
O=c1c2ccccc2[nH]c(=S)n1-c1ccc(F)c(Cl)c1 | -
COc1ccc(C=C2C(=O)C3CCN2CC3)cc1Br | -
CN1C(=O)CN=C(c2ccccc2)c2ccccc21 | -
C[C@]12CC[C@H](O)C[C@H]1CC[C@@H]1[C@@H]2C[C@@H](O)[C@]2(C)[C@@H](C3=CC(=O)OC3)CC[C@]12O | 4.5
CC12CCC3C(CC4OCC35CCC(O)C[C@]45Br)C1CCC2O (stereo partly drawn) | -
C=C(C)Cc1c(COC)nc(-c2ccc(C)c(Cl)c2)nc1OC(=O)N(C)C | -
CSc1ccc(CN2CCN(Cc3ccccc3Cl)CC2)cc1 | -
Fc1cccc(Cl)c1CN1CCN(Cc2c(F)cccc2Cl)CC1 | -
CCC1(C(=O)c2ccc(F)cc2)C2c3cc(Br)ccc3OC(=O)C21C(=O)OC (stereo not drawn) | 3.4
CC1(C)CN=C(Nc2ccc(Cl)cc2)S1 | -
O[C@H]1CC2CCC1N(Cc1ccccc1)C2 (stereo partly drawn) | -
CCN(CC)CCn1c(NCc2ccc(Cl)cc2)nc2ccccc21 | -
Clc1cccc(CN2CCN(Cc3ccc4c(c3)OCO4)CC2)c1 | -
C[C@]12CC[C@H](O)C[C@H]1CC[C@@H]1[C@@H]2CC[C@]2(C)[C@@H](C3=CC(=O)OC3)CC[C@]12O | -
CCC1c2c(nc(C)[nH]c2=O)Oc2c1c(=O)oc1ccccc21 (stereo not drawn) | -
CC(C)N(C(C)C)C1N=C(c2ccccc2)c2cc(Cl)ccc2N(C)C1=O (stereo not drawn) | -
O=c1c2ccccc2nc(/C=C/c2ccccc2F)n1-c1ccccc1 | 6
SMILES | Dicer processing
Cc1nc2ccccc2c(=O)n1-c1ccc(Br)cc1 | -
O=[N+]([O-])/C=C/c1ccc(Cl)c(Cl)c1 | -
CC(C)(C)c1ccc(-n2c(=S)[nH]c3ccccc3c2=O)cc1 | -
COc1ccc(CN2CCN(Cc3ccc(Br)cc3)CC2)cc1 | -
COc1cccc(Oc2c(C)oc3cc(OC(=O)N(C)C)ccc3c2=O)c1 | -
C[C@]12CCC3[C@@H](CC[C@@H]4C[C@H](O)CC[C@]34C)[C@@H]1CCC2=O (stereo partly drawn) | -
CC(=O)OC1CCC2(C)C(=CCC3C2CCC2(C)C(OC(C)=O)CCC32)C1 (stereo not drawn) | -
O=c1c2ccccc2nc(/C=C/c2ccccc2)n1-c1cccc(O)c1 | 3.1
Clc1ccc(CN2CCN(Cc3ccc4c(c3)OCO4)CC2)cc1 | -
Cc1ccc(-n2c(=S)[nH]c3ccccc3c2=O)cc1 | -
O=[N+]([O-])/C=C/c1cc2c(cc1[N+](=O)[O-])OCO2 | -
CCOC(=O)c1c(C)nc2c(C3CCCN3C)cccn12 (stereo not drawn) | -
Cc1ccc(NC2=NCCS2)c(C)c1 | -
c1ccc2sc(Cc3cn4ccccc4n3)nc2c1 | -
O=c1c2ccccc2nc(C(F)(F)F)n1-c1ccccc1 | -
N#Cc1ccc(NC(=O)c2cc(C(F)(F)F)cc(C(F)(F)F)c2)cc1C(F)(F)F | -
COc1cccc(CN2CCN(Cc3cc(Br)ccc3O)CC2)c1 | 3.4
CN(C)c1ccc(/C=C/c2nc3ccccc3c(=O)n2-c2ccccc2)cc1 | -
Clc1cc(Br)ccc1NC1=NCCS1 | -
Fc1cccc(CN2CCN(Cc3ccccc3Cl)CC2)c1 | 6.4
CN1C(=O)Oc2ccc(Cl)cc2C1O (stereo not drawn) | -
Cc1ccc(-n2c(/C=C/c3ccc([N+](=O)[O-])o3)nc3ccccc3c2=O)cc1 | 3
Cc1ccc(-n2c(=S)[nH]c3cccc(F)c3c2=O)cc1C | -
CCCCCCn1c(N)c(C(=O)OC)c2nc3ccccc3nc21 | -
O=c1c2ccccc2nc(/C=C/c2ccc([N+](=O)[O-])o2)n1-c1ccc(Br)cc1 | -
SMILES | Dicer processing
CCc1ccccc1-n1c(=S)[nH]c2ccccc2c1=O | -
Nc1ccc(Cc2ccc(N)cc2)cc1 | 7.6
COCc1cc(=O)oc2cc(OC(=O)N(C)C)ccc12 | -
Cc1cc(C)c(NC2=NCCS2)c(C)c1 | -
COCCOC(=O)C1=C(C)OC(N)=C(C#N)C12C(=O)Nc1ccccc12 (stereo not drawn) | 3.8
Cc1oc2cc(OC(=O)N(C)C)ccc2c(=O)c1Oc1ccccc1Br | -
O=c1c2ccccc2nc(/C=C/c2ccco2)n1-c1cccc(O)c1 | -
CCOc1ccccc1Oc1coc2cc(OC(=O)N(C)C)ccc2c1=O | 3.4
CCCCCc1nc2ccccc2c(=O)n1-c1ccc(O)cc1 | -
Clc1cccc(Cl)c1NC1=NCCS1 | -
CCCCn1c(N)c(C(=O)OC)c2nc3ccccc3nc21 | -
Cc1ccc2[nH]c(=S)n(-c3ccccc3F)c(=O)c2c1 | 5.3
Cc1ccc(NC2=NCC(C)(C)S2)cc1 | -
CCOC(=O)C1=C(C)OC(N)=C(C#N)C12C(=O)Nc1ccccc12 (stereo not drawn) | -
CCOC(=O)C1=C(N)OC(c2ccccc2)=C(C(=O)OCC)C12C(=O)Nc1ccccc12 (stereo not drawn) | -
O=C(C(Cl)Cl)N1CCSCC1 | -
Clc1ccccc1CN1CCN(Cc2ccc3c(c2)OCO3)CC1 | 3.9
Nc1c(Oc2ccccc2)cc(O)c2c1C(=O)c1ccccc1C2=O | -
O=c1c2ccccc2nc(/C=C/c2ccc3c(c2)OCO3)n1-c1ccccc1O | -
CCSc1nnc(C2CCNCC2)o1 | -
COc1cc(N=C(N)N[N+](=O)[O-])cc(OC)c1OC | -
CCOC(=O)C1=NN(c2cccc(Cl)c2)C2c3cccc4cccc(c34)C12 (stereo not drawn) | -
Clc1cccc(NC2=NCCS2)c1Cl | 3.6
O=C(Nc1ccc(F)cc1)N1CC2C[C@H](C1)c1cccc(=O)n1C2 | -
N#CC1=C(N)Oc2c(c(=O)oc3ccccc23)C1c1cccnc1 (stereo not drawn) | -
